Reference: PubChem BioAssay (EPA / NIEHS)
Results filed as inconclusive are left out. Activity calls are given as the source filed them. The calls were made as follows, unless noted: active = hit-call score of the fitted dose curve at least 0.9, where 1 is the maximum; inconclusive = response in the unintended direction; inactive = score below 0.9.

Tests used:
[1] = Tanguay_ZF_120hpf_TR_legacy: (Legacy) Oregon State University Tanguay Lab 120 Hour Post-fertilization zebrafish Assay for Touch Response (AID 2283667)
Procedure, shortened: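 Binary touch-response call at 120 hpf, analysed as gain of signal versus DMSO baseline. Wild-type 5D larvae, static exposure at 28C, 0.64% DMSO final; 5uM trimethyltin chloride as positive control.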

[2] = CCTE_Padilla_ZF_144hpf_TERATOSCORE: (Legacy) CCTE's 144 Hour Post-fertilization zebrafish Assay Teratoscore, Padilla Lab (AID 2283679; active = hit-call score of the fitted dose curve at least 0.9, where 1 is the maximum; inactive = score below 0.9;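 as to AC50: zebrafish embryos with chorions exposed by immersion from 6-8 hpf to 5 dpf with daily renewal; teratogenicity score from eye scoring of death hatching and malformations at 144 hpf; higher score means more developmental defects relative to DMSO baseline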)
Procedure, shortened: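 Larvae scored by eye at 144 hpf for death, hatching and malformations after a day in clean Hanks'. Before that, daily-renewed exposure at 80 uM (0.4% DMSO, 26C) from roughly 6-8 hpf through 5 dpf, 4 embryos per chemical.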

[3] = Tanguay_ZF_120hpf_ActivityScore_legacy: (Legacy) Oregon State University Tanguay Lab 120 Hour Post-fertilization zebrafish Assay Score for Activity (AID 2283742);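 as to AC50: dechorionated Tropical 5D wild-type zebrafish embryos held singly per well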
Procedure, shortened: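 Dechorionated 5D embryos, one per well, static exposure 6–120 hpf, 28C, sealed and dark; final DMSO 0.64% (vol/vol). Brightfield binary scoring of mortality plus 18 endpoints; gain-of-signal fit versus DMSO baseline.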

[4] = STM_H9_OrnithineISnorm_perc: Stemina devTOX quickPredict H9 human embryonic stem cell (hESC)-based Assay for Ornithine (ORN) Metabolite Biomarker, Normalized (AID 2283712; active = hit-call score of the fitted dose curve at least 0.9, where 1 is the maximum; inactive = score below 0.9;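 also: ornithine released into spent medium during last day measured by mass spectrometry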)
Procedure, shortened: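 Ornithine in spent medium from the last 24 h of a 72 h exposure, deproteinised and quantified by UPLC-HRMS against an isotope-labelled internal standard, expressed relative to 0.1% DMSO. Pluripotent H9 cells; compound refreshed every 24 h.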

[5] = STM_H9_CystineISnorm_perc: Stemina devTOX quickPredict H9 human embryonic stem cell (hESC)-based Assay for Cystine (CYSS) Metabolite Biomarker, Normalized (AID 2283713; active = hit-call score of the fitted dose curve at least 0.9, where 1 is the maximum; inactive = score below 0.9)
Procedure, shortened: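 Cystine in spent media from the last 24 h of a 72 h H9 hESC exposure (daily re-dosing), measured by UPLC-HRMS. Values normalized to isotopic internal standard, then to 0.1% DMSO; viability via CellTiter-Fluor.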

[6] = STM_H9_OrnCyssISnorm_ratio: Stemina devTOX quickPredict H9 human embryonic stem cell (hESC)-based Assay for Ornithine (ORN):Cystine (CYSS) Ratio (AID 2283714)
Procedure, shortened: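 UPLC-HRMS of spent media: ORN/CYSS ratio of internal-standard-normalized percentages, DMSO (0.1%) baseline. Pluripotent H9 hESCs, 72h exposure, daily re-dosing with fresh media; last 24h media collected.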

[7] = CEETOX_H295R_MTT_cell_viability: Viability Assessment in the CeeTox HT-H295R MTT Assay (AID 2283718; active = hit-call score of the fitted dose curve at least 0.9, where 1 is the maximum; inactive = score below 0.9)
Procedure, shortened: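 Human H295R adrenal cells, prestimulated 48 h with 10 uM forskolin, were exposed 48 h to chemicals in 0.1% DMSO. Viability was measured in the same wells by MTT (0.5 mg/ml, 4 h, 37 C), absorbance 570/650 nm, as percent of controls.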

## O=CCCCC=O
[1]
  outcome: inactive
[2]
  outcome: inactive
[3]
  outcome: inactive

## O=C=NCCCCCCN=C=O
[4]
  AC50: 0.0164 µM (active)
[5]
  outcome: inactive
[6]
  outcome: inactive
[3]
  outcome: inactive

## O=C(OCCCCCCOC(=O)c1ccccc1)c1ccccc1
[1]
  outcome: inactive
[2]
  AC50: 12.9 µM (active)
[3]
  outcome: inactive

## CCN(Cc1cccnc1)C(=O)c1cccc(Cl)c1[C@]1(C)C(=O)N(Cc2ccc(OC)cc2OC)c2ccc(Cl)cc21
[1]
  outcome: inactive
[2]
  AC50: 5.26 µM (active)
[3]
  AC50: 32.5 µM (active)

## COCC(C)OCC(C)OCC(C)O (configuration not stated)
[1]
  outcome: inactive
[3]
  outcome: inactive

## CCCCCCCCCC(=O)O
[1]
  outcome: inactive
[2]
  AC50: 65.8 µM (active)
[3]
  outcome: inactive

## CN1C(=O)N(c2ccccc2Br)Cc2cnc(Nc3ccc4c(c3)OCC(CO)O4)nc21 (configuration not stated)
[2]
  AC50: 4.31 µM (active)
[4]
  AC50: 1.42 µM (active)
[5]
  AC50: 1.06 µM (active)
[6]
  AC50: 1.18 µM (active)
[7]
  outcome: inactive
[3]
  AC50: 6.73 µM (active)

## CCCC(=O)OCCC(C)C
[3]
  outcome: inactive

## CCCCCCCCCCCC[N+](C)(C)C
[1]
  outcome: inactive
[4]
  AC50: 7.79 µM (active)
[5]
  AC50: 1.6 µM (active)
[6]
  AC50: 4.73 µM (active)
[7]
  outcome: inactive
[3]
  outcome: inactive

## CCCCCCCCCCCO
[1]
  outcome: inactive
[2]
  AC50: 62.4 µM (active)
[3]
  outcome: inactive

## O=C(O)c1ccccc1-n1cc(C(=O)O)c(=O)c2cc(Nc3c(F)cc(F)cc3Cl)c(Cl)cc21
[1]
  outcome: inactive
[3]
  outcome: inactive

## Cc1cccc2ccccc12
[1]
  outcome: inactive
[3]
  outcome: inactive

## CC1=CC(=O)/C(=C(/C)O)C(=O)O1
[2]
  outcome: inactive
[3]
  outcome: inactive

## O=c1[nH]sc2ccccc12
[1]
  outcome: inactive
[2]
  AC50: 16.4 µM (active)
[3]
  outcome: inactive

## O=C(O)Cn1c(=O)n(Cc2ccc(Br)cc2F)c(=O)c2ccc(Cl)cc21
[1]
  outcome: inactive
[7]
  outcome: inactive
[3]
  outcome: inactive

## Cc1oc2c(NC(=O)c3c(Cl)cccc3Cl)cccc2c1C(C)(C)O
[1]
  outcome: inactive
[2]
  AC50: 8.93 µM (active)
[7]
  outcome: inactive
[3]
  AC50: 45.5 µM (active)

## Cc1cc2c(cc1C(F)(F)F)N(C(=O)Nc1ccc(Oc3cccnc3C)nc1)CC2
[1]
  outcome: inactive
[7]
  outcome: inactive
[3]
  outcome: inactive

## CN(C)C(=O)C1(N2CCCCC2)CCN(CC[C@@]2(c3ccc(Cl)c(Cl)c3)CN(C(=O)c3ccccc3)CCO2)CC1
[2]
  AC50: 15 µM (active)
[4]
  AC50: 8.19 µM (active)
[5]
  outcome: inactive
[6]
  AC50: 8.17 µM (active)
[3]
  AC50: 16.2 µM (active)

## C[C@]12CC[C@@H]3c4ccc(O)cc4CC[C@H]3[C@@H]1CCC2=O
[1]
  outcome: inactive
[2]
  outcome: inactive
[7]
  outcome: inactive
[3]
  outcome: inactive

## CCO[Si](CCCNC(N)=O)(OCC)OCC
[1]
  outcome: inactive
[3]
  outcome: inactive

## CC[C@@H]1C[C@H](N(Cc2cc(C(F)(F)F)cc(C(F)(F)F)c2)C(C)=O)c2cc(C(F)(F)F)ccc2N1C(=O)OC(C)C
[3]
  outcome: inactive

## CCCCOC(=O)CC(CC(=O)OCCCC)(OC(C)=O)C(=O)OCCCC
[1]
  outcome: inactive
[2]
  AC50: 4.96 µM (active)
[3]
  outcome: inactive

## OCCO
[1]
  outcome: inactive
[4]
  outcome: inactive
[5]
  outcome: inactive
[6]
  outcome: inactive
[3]
  outcome: inactive

## CC(C)(O)c1ccc(CNC(=O)c2cccnc2Oc2ccc3nonc3c2)cc1
[7]
  outcome: inactive
[3]
  outcome: inactive

## CCCCCCCC[Si](OCC)(OCC)OCC
[1]
  outcome: inactive
[2]
  outcome: inactive
[7]
  outcome: inactive
[3]
  outcome: inactive

## Cc1cc(F)ccc1-c1cc(N2CC[C@@H](O)[C@H]2CO)ncc1N(C)C(=O)C(C)(C)c1cc(C(F)(F)F)cc(C(F)(F)F)c1
[1]
  outcome: inactive
[2]
  AC50: 4.05 µM (active)
[3]
  outcome: inactive

## c1ccc(C[n+]2cccc3ccccc32)cc1
[1]
  outcome: inactive
[2]
  outcome: inactive
[7]
  outcome: inactive
[3]
  outcome: inactive

## CN1C(=O)CC[C@H]1c1cccnc1
[1]
  outcome: inactive
[4]
  outcome: inactive
[5]
  outcome: inactive
[6]
  outcome: inactive
[3]
  outcome: inactive

## CCCCCCCCOc1ccc(C(=O)c2ccccc2)c(O)c1
[7]
  outcome: inactive
[3]
  outcome: inactive

## Cc1ccc(C(C)C)cc1
[1]
  outcome: inactive
[3]
  outcome: inactive

## O=c1ccc2ccccc2o1
[1]
  outcome: inactive
[2]
  outcome: inactive
[3]
  outcome: inactive

## c1ccc2ccccc2c1
[1]
  outcome: inactive
[3]
  outcome: inactive

## c1ccc2n[nH]nc2c1
[1]
  outcome: inactive
[2]
  outcome: inactive
[3]
  outcome: inactive

## Cc1ncc(CO)c(CO)c1O
[1]
  outcome: inactive
[2]
  outcome: inactive
[3]
  outcome: inactive

## CCCCCCCCN(C)CCCCCCCC
[1]
  outcome: inactive
[4]
  outcome: inactive
[5]
  outcome: inactive
[6]
  outcome: inactive
[7]
  outcome: inactive
[3]
  outcome: inactive
